Among all 370,000 compounds or so, about 3,000 (0.81%) were called active. For the sample, actives were picked, then their nearest neighbours and some compounds at random. A number with no mark means an inactive call.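 Rule for the calls: active = activity above about 14% (limit read from the data; passing the limit was not always enough); inactive = the rest.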
These compounds were tested against Nuclear receptor subfamily 1 group D member 1 (Homo sapiens) (UniProt P20393) (assay: modulators of Rev-erb alpha DNA binding, primary screen, biochemical, FITC-DNA, fluorescence polarization, uHTS (AID 1259318;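 note: 0% = DMSO wells with 35 nM protein and 100% = DMSO wells with 750 nM protein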)). Details: Rev-erbα–FITC-DNA binding, 90 min, at 10 µM, stronger effect = higher value.
Sequence of Nuclear receptor subfamily 1 group D member 1 (Homo sapiens) (P20393 whole entry, looked up): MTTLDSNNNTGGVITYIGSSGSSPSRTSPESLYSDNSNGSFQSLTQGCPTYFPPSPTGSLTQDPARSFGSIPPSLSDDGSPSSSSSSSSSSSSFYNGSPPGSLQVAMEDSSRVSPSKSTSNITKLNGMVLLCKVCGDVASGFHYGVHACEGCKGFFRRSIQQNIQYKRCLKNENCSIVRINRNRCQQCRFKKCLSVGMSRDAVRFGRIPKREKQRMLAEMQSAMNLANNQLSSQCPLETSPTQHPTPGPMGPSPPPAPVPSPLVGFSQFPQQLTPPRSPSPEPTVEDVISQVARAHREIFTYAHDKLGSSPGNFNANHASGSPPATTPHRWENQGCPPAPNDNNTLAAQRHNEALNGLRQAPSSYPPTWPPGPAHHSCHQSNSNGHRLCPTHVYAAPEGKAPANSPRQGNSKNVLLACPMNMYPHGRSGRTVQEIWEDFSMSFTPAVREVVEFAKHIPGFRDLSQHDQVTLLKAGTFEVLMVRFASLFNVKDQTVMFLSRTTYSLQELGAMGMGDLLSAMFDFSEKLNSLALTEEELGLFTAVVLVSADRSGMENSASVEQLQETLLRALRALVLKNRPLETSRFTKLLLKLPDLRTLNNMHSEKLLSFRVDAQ
`Cc1cccc(NC(=O)CSc2nc3c(c(=O)[nH]2)CCC3)c1C` gave an activity of -4.62%.
`CC(=O)c1c(N)n(C)c(=O)n(C)c1=O` showed an activity of 5.4%.
Work on `C[C@H]1CCC/C=C/C(=O)c2c(O)cc(O)cc2CC(=O)O1` yielded an activity of -5.09%.
With `CCc1ccccc1NC(=O)c1cc(-c2ccc3c(c2)OCO3)on1` the activity was 21.2% (active).
With `Cc1ccc(S(=O)(=O)c2c[nH]c3ccc(Cl)cc3c2=O)cc1` the activity was 136% (active).
In the case of `COc1ccc(/C=C2\CC3(OC(C)=O)CCCN2C3)cc1` (centres undefined), the activity is reported as 1.87%.
Work on `COc1ccc(-c2csc3ncnc(N4CCN(S(=O)(=O)c5cccc(F)c5)CC4)c23)cc1` yielded an activity of 3.12%.
Compound `C=C1C(C(C)C)N(C)C2=NC(c3ccccc3)CC(=O)N12` (centres undefined) has an activity of 0.81%.
`Cc1ccc2c(C)c(C(=O)N3CCC(N4CCC(C(=O)NC5CC5)CC4)CC3)oc2c1` showed an activity of 5.47%.
For `COc1ccc(N(CC(=O)Nc2cccc3ccccc23)S(C)(=O)=O)c(OC)c1`, the activity was 0.94%.
`N#Cc1ccc(OCCCN2CCC(C(O)(c3ccccc3)c3ccccc3)CC2)c(F)c1` was tested, and the activity was 2.99%.
`CCOC(=O)c1[nH]c2ccc(C)cc2c1N=C(C)N(C)C` showed an activity of 0.97%.
`CCc1cc(=O)oc2c(C)c(OCC(=O)N3CC[C@@]4(O)CCCC[C@H]4C3)ccc12` was tested, and the activity was 2.4%.
With `Cc1cc(Nc2cccc(C)c2C)n2ncnc2n1` the activity was 0.88%.
Work on `O=C1CC(C(=O)O)NC(=S)N1` (centres undefined) yielded an activity of -0.01%.
`CCCc1nnc(NC(=O)CCC(=O)NC2CC2)s1` gave an activity of -1.12%.
Work on `O=C(CCc1ccc(S(=O)(=O)N2CCOCC2)cc1)Nc1ccc2ccccc2c1` yielded an activity of -2.19%.
In the case of `COc1ccc(CN(C(=O)CSc2nnc(-c3ccc(OC)c(OC)c3)o2)c2ccc(F)cc2)cc1`, the activity is reported as 4.8%.
In the case of `Cc1nn(C)cc1N1C(=O)c2cccc3c(N)ccc(c23)C1=O`, the activity is reported as 153% (active).
`C#CCNc1nc(C(C)C)nc2c1nnn2Cc1ccccc1F` gave an activity of 2.17%.
`COc1ccc(CSc2nnc(-c3cccc(C)c3)n2C)cc1` showed an activity of 9.69%.
`CON(C)S(=O)(=O)c1ccc2c(c1)NC(=O)C1CCCN21` (centres undefined) showed an activity of -3.22%.
`COc1ccc(OC)c(C2C3=C(N=c4s/c(=C\c5cccc(O)c5)c(=O)n42)c2ccccc2CC3)c1` (centres undefined) gave an activity of -1.04%.
Compound `COc1ccc(-n2c(COc3ccc(C)cc3)nnc2SCC(=O)Nc2ccc(Oc3ccccc3)cc2)cc1` has an activity of -3.25%.
`CCN(CC)C(=O)CS(=O)CC(=O)Nc1cc(OCCOC)c(Cl)cc1Cl` (centres undefined) was tested, and the activity was -6.56%.
`COc1ccccc1N1CCN(CC(=O)Nc2ccnn2C2CCCC2)CC1` was tested, and the activity was 15.8% (active).
`CCOc1ccc(C)cc1S(=O)(=O)NC1CCCCCC1` gave an activity of 4.62%.
In the case of `Cc1nonc1NC(=O)CSc1nc2ccccc2cc1C#N`, the activity is reported as 39.8% (active).
`COc1ccc(CCNC(=O)CSc2nnc3ccc(-c4ccncc4)nn23)cc1` gave an activity of 2.33%.
Compound `Cc1ccc(C(=O)C2CCN(CC(=O)NCCC(C)C)CC2)cc1` has an activity of -0.72%.
`FC(F)(F)c1cccc(Cn2ccc3ccc(-c4ccc5ccn(Cc6ccccc6)c5c4)cc32)c1` gave an activity of -9.95%.
For `C=CCNC(=O)C12CC3CC(C1)CC(C(=O)NCC=C)(C3)C2`, the activity was 1.74%.
In the case of `COCCn1c(C)cc(C(=O)COC(=O)/C=C/c2cccc(OC)c2)c1C`, the activity is reported as 6.09%.
`Cc1noc(C)c1CCC(=O)O` gave an activity of 4.26%.
With `Cc1nc2nc(SCC(=O)c3ccccc3)[nH]c2cc1Br` the activity was 34.1% (active).
In the case of `O=C(CN1CCC(NC(=O)C2CC2)CC1)Nc1ccccc1[N+](=O)[O-]`, the activity is reported as -2.64%.
`CC(Sc1ccccc1F)C(=O)Nc1cccc(S(=O)(=O)N2CCOCC2)c1` (centres undefined) gave an activity of -3.07%.
Compound `CC1CC2C3CCC4=CC(=O)C=C[C@]4(C)[C@@]3(F)[C@@H](O)C[C@]2(C)[C@@]1(O)C(=O)CO` (some centres undefined) has an activity of 0.08%.
For `COc1ccc(CNS(=O)(=O)c2cc(Br)ccc2Br)cc1`, the activity was 6.25%.
In the case of `Cc1cc(NC(=O)CSc2nnc(-c3ccc(Cl)s3)o2)no1`, the activity is reported as 6.3%.
For `Cc1ccn2c(=O)nc(SCC(=O)NCc3ccc(F)cc3)nc2c1`, the activity was 10.3%.
In the case of `CN(C(=O)CSc1nnc(-c2n[nH]c3ccccc23)o1)c1ccccc1`, the activity is reported as -0.39%.
For `CCCC1O[C@@H]2CC3C4CCC5=CC(=O)C=CC5(C)C4[C@@H](O)CC3(C)[C@]2(C(=O)CO)O1` (some centres undefined), the activity was 3.39%.
With `CS(=O)(=O)c1ccc2nc(NC(=O)c3ccc(N4CCCC4=O)cc3)sc2c1` the activity was 41.6% (active).
For `COc1cccc(CN(C)CC(=O)NCc2ccccc2Cl)c1OC`, the activity was -3.26%.
Work on `Cc1ccc(NC(=S)NNC(=O)CSc2nnc(SCc3ccccc3Cl)s2)cc1` yielded an activity of 3.4%.
Work on `Cc1ccc(NC(=O)CSc2sc3c(O)cc(=O)[nH]c3c2C#N)cc1C` yielded an activity of -17.5%.
`COc1ccc(-c2cc(-c3nnc(SCC(=O)Nc4cccc5ccccc45)n3N)[nH]n2)cc1` gave an activity of -0.24%.
`C=CCNC(=O)CC12CC3CC(C1)CC(CC(=O)NCC=C)(C3)C2` was tested, and the activity was 27.5% (active).
`CCC1Nc2ncnc(N3CCN(c4ccccc4)CC3)c2N(Cc2ccc(Cl)cc2)C1=O` (centres undefined) showed an activity of -0.29%.
In the case of `Fc1ccc(CNc2nc3ccccc3n3nnnc23)cc1`, the activity is reported as 40.6% (active).
Compound `CCc1cccc(NC(=S)N(CCN(C)C)C2CCN(C(C)C)CC2)c1` has an activity of -2.21%.
For `O=C(CN1CCC(NC(=O)NCc2ccccc2)CC1)Nc1ccc2c(c1)OCCO2`, the activity was -2.38%.
In the case of `Cc1cc(Br)ccc1NC(=O)c1cnc(N2CCN(c3ccccn3)CC2)c2ccccc12`, the activity is reported as 0.52%.
Work on `CN(Cc1nc(-c2cnccn2)no1)Cc1n[nH]c2c1CCCCC2` yielded an activity of -2.14%.
In the case of `COc1ccc(S(=O)(=O)N(C)CC(=O)NCCCN2CCOCC2)cc1Cl`, the activity is reported as 3.3%.
`CS(=O)(=O)c1ccc(Cl)c(NC(=O)COC(=O)c2ncc(Cl)c(Cl)c2Cl)c1` showed an activity of -0.27%.
`Cc1ccc(-c2noc(CCC(=O)Nc3ccccc3N3CCN(C)CC3)n2)cc1` gave an activity of 3.69%.
`C=CCN1C(=O)[C@@H](CC(=O)NCC2CCCCC2)[C@]2(C(=O)OC)CCCCC=C12` showed an activity of 8.08%.
With `CSc1ccc(-c2c(C#N)c(N)nc3c2c(C)nn3-c2ccccc2)cc1` the activity was 59.1% (active).
`O=C1CC(c2cccc(F)c2)C2=C(CCCC2=O)N1` (centres undefined) was tested, and the activity was 1.68%.
`CCCOc1ccc(Oc2c(Cl)cnn(Cc3cccc4ccccc34)c2=O)cc1` gave an activity of -0.89%.
Compound `Nc1cccc(OCCCCCOc2cccc(N)c2)c1` has an activity of 5%.
With `CCN(CC)S(=O)(=O)c1cccc(NC(=O)c2ccc(S(=O)(=O)N3CCCC3)cc2)c1` the activity was 5.55%.
For `COc1cc(C(=O)OCc2cc(=O)n3ccsc3n2)ccc1OC(C)C`, the activity was -8.61%.
`CC1(C)Cc2nc3sc4c(SCC(=O)NC(c5ccccc5)c5ccccc5)ncnc4c3cc2CO1` was tested, and the activity was 199% (active).
In the case of `COc1ccc(C(=O)N2CCCN(C)CC2)c(OC)c1`, the activity is reported as 1.46%.
With `O=C(COc1ccc(Cl)cc1)N1CCN(S(=O)(=O)c2ccc(Cl)cc2)CC1` the activity was -0.97%.
`CC1(Oc2ccccc2-c2ccno2)CCN(Cc2ccc(-c3ccccc3)o2)C1` (centres undefined) gave an activity of -3.17%.
In the case of `CCc1c(-c2ccccc2)nc(N)c(C#N)c1-c1cccs1`, the activity is reported as 12%.
`CN(C(=O)COC(=O)Cn1cnc2c1c(=O)n(C)c(=O)n2C)C1(C#N)CCCCC1` was tested, and the activity was 0.32%.
In the case of `COC(=O)[C@]12C[C@H](CC(=O)NCc3ccccc3)C(=O)N(CCC3=CCCCC3)C1=C[C@H](C(C)C)O[C@@H]2C1CC1`, the activity is reported as -4.75%.
In the case of `CC(C)Cn1c(CN(Cc2ccccc2)Cc2ccccc2)nc2c1c(=O)n(C)c(=O)n2C`, the activity is reported as 42.6% (active).
`COc1ccc(C2=NN(C(=O)CSc3nc(=O)n4ccc(C)cc4n3)C(c3ccc(C)cc3)C2)cc1` (centres undefined) was tested, and the activity was 37.8% (active).
For `Cc1cccc([C@@H]2[C@@H]3C(=O)N(C)C(=O)[C@@H]3[C@@H]3C(=O)Nc4ccccc4C(=O)N23)c1`, the activity was 1.77%.
In the case of `Cc1ccc(-n2c(C)cc(/C=C(\C#N)C(=O)NCC3CCCO3)c2C)cc1` (centres undefined), the activity is reported as -8.1%.
Work on `CCOC(=O)c1cc(-c2ccc(Cl)s2)nc2c1c(C)nn2C` yielded an activity of 11.4%.
`O=C(CSc1ccccn1)N1CCN(S(=O)(=O)c2ccc(Cl)cc2)CC1` gave an activity of -4.04%.
With `COc1ccc2sc(-c3ccc(S(C)(=O)=O)cc3)c(-c3ccc(C(N)=O)cc3)c2c1` the activity was 29.1% (active).
With `CC[C@H](NC(=O)[C@H](Cc1ccccc1)NC(=O)[C@H]1O[C@@H](n2cnc3c(=O)[nH]c(N)nc32)[C@H](O)[C@@H]1O)c1ccccc1` the activity was 1.57%.
In the case of `CC(C)C(C)NC(=O)COc1nc2ccccc2nc1N(C)C1CCCCC1` (centres undefined), the activity is reported as 62.5% (active).
Compound `O=C(Nc1ccc(F)c(Cl)c1)C1CCN(S(=O)(=O)c2cccnc2)CC1` has an activity of -4.36%.
In the case of `COc1ccc(Cl)cc1-c1cc(C(=O)Nc2cc(OC)c(OC)c(OC)c2)[nH]n1`, the activity is reported as 0.68%.
With `Cn1c(N)cc(-c2ccc(F)cc2)c(C#N)c1=O` the activity was -1.46%.

Reference: PubChem BioAssay AID1259318 (Sanford-Burnham Center for Chemical Genomics, 2017)
